Screening data (PubChem BioAssay)
The list is not random: actives were taken first. Their share in the collection is about 11%.
RORg inh: ROR gamma (mouse) transcription inhibition; Potency, µM (titrated, usually from 53.6 µM), hits mostly inhibitors; actives 5.4% (n = 310,000); AID 2551; Drosophila S2 Gal4-RORgamma UAS-luciferase reporter, 20 h; P51450; also: nearly all actives have a fitted effect of over 60% in size
Target sequence (P51450 whole entry, looked up, the tested form may be a part): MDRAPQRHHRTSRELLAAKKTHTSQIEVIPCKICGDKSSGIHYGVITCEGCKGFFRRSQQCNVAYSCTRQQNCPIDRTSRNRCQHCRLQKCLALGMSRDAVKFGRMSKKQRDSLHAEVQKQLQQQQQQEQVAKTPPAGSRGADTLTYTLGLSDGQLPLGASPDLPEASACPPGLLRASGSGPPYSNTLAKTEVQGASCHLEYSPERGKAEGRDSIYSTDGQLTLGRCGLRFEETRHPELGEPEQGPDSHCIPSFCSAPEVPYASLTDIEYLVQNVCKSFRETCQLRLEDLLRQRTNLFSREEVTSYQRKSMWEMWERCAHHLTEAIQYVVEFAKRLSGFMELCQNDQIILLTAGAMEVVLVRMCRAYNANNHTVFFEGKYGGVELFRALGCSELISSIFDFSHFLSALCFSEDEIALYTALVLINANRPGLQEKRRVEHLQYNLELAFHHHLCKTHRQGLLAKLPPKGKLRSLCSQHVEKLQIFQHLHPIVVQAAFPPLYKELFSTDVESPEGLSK
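Drosophila Schneider cells stably carrying a metallothionein-driven Gal4 DBD–ROR gamma fusion and a UAS-Photinus luciferase reporter were exposed to compound for 1 hr, then induced with copper sulfate (700 uM final) for 20 hr at ambient temperature before luminescence reading.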
VP16 counter: Gal4-VP16 reporter inhibition counter-screen | Drosophila S2 Gal4-VP16 UAS-luciferase, luminescence, 20 h | Potency, µM (series often up to 53.6 µM), usual class: inhibitors | actives 3.5% (n = 310,000);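 also: Gal4-VP16 expression switched on by copper sulfate through the metallothionein promoter; nearly all actives have a fitted effect of over 50% in size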
IL-1B inflam inh: blocks inflammasome-driven IL-1 beta release | THP-1 LPS/ATP IL-1B secretion, AlphaLISA, 16 h; stronger effect = lower value | activity change, % at 57.5 µM | actives 4.7% (n = 360,000); in the data active = activity change below about -50%; inconclusive = mostly about -30% to -49%
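THP-1 cells pretreated 1 hr with compounds (up to 57.5 uM final), then stimulated with LPS (250 ng/mL final) plus ATP (1.25 mM final); secreted IL-1B measured by AlphaLISA after 16 hr, decreased signal indicating inhibition.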
MCF10A rerep: induces DNA re-replication in MCF 10a normal breast cells; Potency, µM (doses to about 46.1 µM), actives largely listed as activators; actives 2.9% (n = 350,000); MCF 10A DNA re-replication, Hoechst nuclear intensity, 48 h; also: nearly all actives have a fitted effect of over 50% in size
SW480 rerep: DNA re-replication induction in SW480 cells; SW480 DNA re-replication, Hoechst DNA content imaging, 48 h; Potency, µM (highest dose often 46.1 µM), hits mostly activators; AID 624297; actives 1.8% (n = 340,000); also: nearly all actives have a fitted effect of over 55% in size
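250 cells/well; 23 nL cpd via pin tool; 48 hr, 37 C, 5% CO2; Hoechst 40 min; imager read of total nuclear intensity, ex 405/em 500-530 nm.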
A number is an active result; - = inactive; ? = inconclusive; . = not tested or not shown; ! = a repeat was not active; [ ] = dose if it differs, or a comment. Unless noted, calls follow the shape of the dose curve; as a rule, active = well fitted curve in the direction sought with a large enough effect; inconclusive = small, poorly fitted or top-dose-only effect, or another doubt; inactive = no such curve, though single readings can be large; an effect the other way counts as inactive or inconclusive.

SMILES	RORg inh	VP16 counter	IL-1B inflam inh	MCF10A rerep	SW480 rerep
CCOc1cc(CNCCO)cc(Br)c1OCc1ccccc1	-	-	-80	-	?
Cc1ccc(Cl)cc1-c1cc(C(=O)NCc2ccc(C(F)(F)F)cc2)[nH]n1	.	.	-	.	.
CC(=O)Oc1cc(OC(C)=O)c2c(c1)OC(c1ccc(OC(C)=O)c(OC(C)=O)c1)C(OC(C)=O)C2 (configuration not stated)	-	16µM!	.	.	.
NC(N)=N/N=C/c1cccc(Cl)c1Cl	-	-	-101	-	?
CN1CCN(NC(=O)c2cccc(S(=O)(=O)N3CCCCCC3)c2)CC1	-	-	-	-	-
N#CC1(C#N)COC23CCCCC2C1(C#N)C(=N)O3 (configuration not stated)	-	-	-53	-	-
Cc1ccc(/C=N/NC(=O)c2ccc3ccccc3c2)s1	3.5µM	5µM	-	4.6µM	4.1µM
CCOC(=O)[C@]12CCC=C1N(Cc1ccc3c(c1)OCO3)C(=O)[C@H](CC(=O)NCC1CCCCC1)C2	.	.	-	.	.
CCC(C)Nc1nc(N)c([N+](=O)[O-])c(Nc2cc(OC)ccc2OC)n1 (configuration not stated)	-	-	?	?	-
O=C(Nc1cccc(Br)c1)c1ccc(Cl)c(S(=O)(=O)N2CCOCC2)c1	-	-	-96.2	-	-
Cc1ccc(C(=O)NC(=S)NNS(=O)(=O)c2ccccc2)cc1	3.2µM	14µM	-	?	-
Cc1csc(C(C#N)C(=O)c2cc3ccccc3o2)n1 (configuration not stated)	10µM	-	-	-	-
CC(=O)OC1CC[C@]2(C)C(CC(OC(C)=O)[C@]3(C)C2CC[C@@]2(C)C(c4ccoc4)OC(=O)C4O[C@]432)C1(C)C (some centres not stated)	-	-	.	.	.
C#CCOCCOCCOCCNc1nc(N2CCN(C(=O)CCCCCCCCCCNC(=O)Cn3cc(C[C@@H](C)O)nn3)CC2)nc(N2CCN(C(=O)CCCCCCCCCCNC(=O)[C@@H]([C@H](C)CC)n3cc(CCCCCN)nn3)CC2)n1	.	.	-105.1	?	?
CC(C)c1ccc(CN2CCN(C(=O)CCl)CC2)cc1	-	-	-100	6.5µM	?
O=C(O)C1CCN(C(=O)CSc2nc3ccccc3c(=O)n2-c2ccc(Cl)cc2)CC1	-	-	-	-	?
CC1=Nc2ccccc2/C1=C\c1sc(Nc2ccc(C)cc2)nc1O	-	-	-53	?	1.3µM
Cc1ccc(S(=O)(=O)N2CCN(c3nc(CN4CCCC4)nc4sc(C)c(C)c34)CC2)cc1	.	.	?	-	-
Cc1cc(NC(=O)c2ccc(Cl)cc2)n(CCOC(=O)c2ccc(Cl)cc2)n1	?	16µM	-	-	-
Cn1cc(C(=O)c2ccc(Cl)cc2)cc1-c1nc2ccccc2n1C	?	?	-72	?	-
Cc1ccc(S(=O)(=O)N2C[C@H]3[C@H]4C(=O)N(c5ccccc5)C(=O)[C@H]4C[C@H](OC(=O)Nc4cccs4)[C@@]3(O)C2)cc1	.	.	-	.	.
Cc1[nH]n(-c2ccccc2)c(=O)c1N=Nc1ccccc1C(=O)O	-	-	-	-	-
CCSc1nc(CC)c2c(c1C#N)CCCC2	-	-	-	-	0.517µM
C[C@H]1CN([C@@H](C)CO)S(=O)(=O)c2ccc(-c3ccccc3)cc2O[C@H]1CN(C)C(=O)C1CCC1	.	.	-	.	.
O=C(c1cc2ccccc2o1)N1CCN(Cc2nc3ccccc3s2)CC1	.	.	-	.	.
SMILES	RORg inh	VP16 counter	IL-1B inflam inh	MCF10A rerep	SW480 rerep
CCOc1ccc(OCCC(=O)OCC(=O)N2CCN(S(=O)(=O)c3ccc(C)cc3)CC2)cc1	.	.	-73	?	-
O=C(NC(=S)N1CCc2ccccc21)C1CCC1	2.8µM	?	-	-	-
Cc1c(C(=O)NCc2cccc(C(F)(F)F)c2)sc(=O)n1Cc1ccccc1F	.	.	-	.	.
COc1cccc(N=Nc2ccc(O)c3ncccc23)c1	0.316µM	-	-	-	-
CCOc1ccccc1/C=N/n1c(COc2ccccc2)n[nH]c1=S	4.5µM	?	-	-	-
O=C(c1ccccc1)N(Cc1nc2ccccc2c(=O)[nH]1)C1CCCC1	-	-	-	?	-
C#CCCCO/N=C1/C[C@@H](O)[C@@H](O)[C@@H]2[C@@H]3C(=O)N([C@@H](C)c4ccccc4)C(=O)[C@H]3CC[C@@H]12	-[10 µM]	-[10 µM]	.	.	.
COCCn1c(C23CC4CC(CC(C4)C2)C3)n[nH]c1=S	3.98µM	1.12µM	-	-	-
O=C(NNc1ncnc2c1cnn2-c1ccc(F)cc1)c1ccco1	8.91µM	10µM	?	-	-
O=C(O)C1=CC(O)[C@@H](O)C(O)C1 (some centres not stated)	-	-	.	.	.
CCOc1ccc(C(=O)Nc2cc(C)ccn2)cc1	8.9µM	10µM	-	?	-
COCC(C)NC(=S)NCCc1ccc(Cl)cc1Cl (configuration not stated)	1µM	3.55µM	-	?	?
O=c1cnc2cnc(N3CCOCC3)nc2n1Cc1ccc(F)cc1	-	-	.	.	.
CN1C2=CC=CC=CC2=[N+](C)C12C([N+](=O)[O-])=CC(=[N+]([O-])[O-])C=C2[N+](=O)[O-] (configuration not stated)	-	-	.	?	0.651µM
O=C/C(=C\Nc1ccc(Cl)cn1)c1nc2cc(Cl)ccc2o1	?	-	-	16.4µM	-
CC(C)(C)c1ccc(OCC(=O)Nc2ccncc2)c(Br)c1	?	?	-	15µM	-
Nc1nc2c(ncn2C2OC(CO)CC2O)c(=O)[nH]1 (configuration not stated)	20µM	?	.	.	.
O=C(NNC(=O)c1cccc2ccccc12)c1ccc(Br)cc1	.	.	-	-	-
CCCCn1c(N)c(N(CC(C)C)C(=O)CSc2nnc(-c3ccc(Cl)cc3)o2)c(=O)[nH]c1=O	.	.	-	-	-
COP(=O)(OC)c1nc(-c2ccccc2)oc1NCc1ccccc1	-	-	-	-	-
CN1CC=C2C(C#N)=C(N)C(C#N)(C#N)[C@H](c3ccoc3)[C@H]2C1	-	-	-	-	-
COc1ccc(/C=N/NC(=O)NC23CC4CC(CC(C4)C2)C3)c(OC)c1	-	-	-68.8	?	?
COCCNC(=S)N/N=C/c1ccc2c(c1)OCCO2	10µM	?	-	-	-
COCCNc1ccnc(-c2ccccc2C)n1	-	-	.	.	.
CN(C)c1ccc(N=Nc2nccs2)cc1	.	.	-	.	.
SMILES	RORg inh	VP16 counter	IL-1B inflam inh	MCF10A rerep	SW480 rerep
COc1ccc(NC(=O)C2(C)Cc3c(-c4cccc(C(F)(F)F)c4)ccnc3O2)cc1OC (configuration not stated)	.	.	-	.	.
CCOc1ccc(NC(=S)Nc2ccc(OCC)cc2)cc1	10µM	-	-80.4	?	?
CCCCn1c(NC(C)=O)c(C#N)c2nc3ccccc3nc21	-	-	-	?	-
S=C1NC2(CCCC2)Nc2ccccc21	0.35µM	?	-	-	-
O=C(O)c1sc2cc(C(F)(F)F)cnc2c1-c1ccccc1	-	-	-	-	-
CCc1n[nH]c(=S)n1/N=C/c1ccc2c(c1)OCO2	11µM	?	-	-	-
CN(CCCn1c(=S)[nH]c2ncccc2c1=O)Cc1ccccc1	-	-	-	-	-
COCc1cc(C)nc(Sc2nc3c(c(=O)n(C)c(=O)n3C)n2C)c1C#N	-	-	-	-	-
